# Laboratory results: PMC7819943, “Rice protein-binding microarrays: a tool to detect cis-acting elements near promoter regions in rice”
# Whole data set: some 68,000 sequences, median “fluorescence intensity (a.u.)” near 9,100, cut for the highest 2% near 16,000. For the sample, the highest values were picked, then their nearest neighbours and some sequences at random.
# Target: OsWRKY34 (Oryza sativa, UniProt Q0JBA9 1-250)
# Assay: protein-binding microarray (RPBM); PBS, 2% BSA, 51.3 ng/ul salmon testes DNA, 50 uM zinc acetate, 200 nM TF, 25 C, 1 h; high values mean tight binding
# Conditions: protein: recombinant; tags: N-terminal polyhistidine and DsRed monomer fusion (pET32a); label: CyDye5-dUTP incorporated in the synthesized complementary strand; 3' TTTTT single-stranded linker to array surface; dsDNA, one strand shown
# Summary of the method: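 The binding signal for each feature is its fluorescence intensity in arbitrary units. An Axon 4000B scanner was used to read a custom Agilent array that had been made double-stranded with Cy5-dUTP primer extension, blocked with 2% BSA, incubated at 25 °C for 1 h with 200 nM protein in PBS, 2% BSA, salmon testes DNA and 50 µM zinc acetate, and washed. The protein was an N-terminal polyhistidine–DsRed transcription factor fusion from E. coli BL21-CodonPlus, purified on Ni–NTA.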
# Chain of OsWRKY34 (Q0JBA9 entry or part of it): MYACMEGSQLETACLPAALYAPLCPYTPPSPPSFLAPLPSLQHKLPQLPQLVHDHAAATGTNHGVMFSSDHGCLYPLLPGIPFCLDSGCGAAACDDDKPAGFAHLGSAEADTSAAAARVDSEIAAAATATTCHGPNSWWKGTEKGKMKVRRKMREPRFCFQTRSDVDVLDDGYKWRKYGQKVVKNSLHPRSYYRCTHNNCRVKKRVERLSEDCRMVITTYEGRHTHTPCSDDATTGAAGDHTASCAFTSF
row,Sequence,binding signal
1,TGGCGAGGAGGTGGTGGTGGTTGTGGTGGGTGCGGCCATGCGGAGTCACCTAGTGCAG,12100 fluorescence intensity (a.u.)
2,TTACTACTGCATTATCAAGTGTATCTTGCCATGTACTTCCCGGAGTCACCTAGTGCAG,12100 fluorescence intensity (a.u.)
3,CCTCTATTTCATATTATACGTCGTTGACTTTTTTCTTAGTCGGAGTCACCTAGTGCAG,17400 fluorescence intensity (a.u.)
4,TAACAGTATCATTTGATAGCACAATATAAGGTGTTTTGCTCGGAGTCACCTAGTGCAG,28800 fluorescence intensity (a.u.)
5,TAATACTCCTACTATGGACTTGTTCTCCGTGTTGCTTATTCGGAGTCACCTAGTGCAG,10200 fluorescence intensity (a.u.)
6,TATGCATACTTTTTTATCACTGTAGTTACTAGCTAAGATCCGGAGTCACCTAGTGCAG,9000 fluorescence intensity (a.u.)
7,CTCCATCCTAAAATGTTTGACGCCGTTGACTTTTTTAAATCGGAGTCACCTAGTGCAG,24500 fluorescence intensity (a.u.)
8,GGCGGCGGCGGAGGAGGAGGAGGGGAGGGGAGCACGAGCGCGGAGTCACCTAGTGCAG,17400 fluorescence intensity (a.u.)
9,CTCTCGTGGTGTGGTGTGGACAAGAAAGGAAGGAAAGATGCGGAGTCACCTAGTGCAG,8700 fluorescence intensity (a.u.)
10,GATCATCTGGTGGTGTGTTCTACGGGTTGCAGCTTCTTTCCGGAGTCACCTAGTGCAG,10600 fluorescence intensity (a.u.)
11,GAGACTAATTCCGACCTTGACCAAACCAAACCCTACCAAACGGAGTCACCTAGTGCAG,9200 fluorescence intensity (a.u.)
12,CTCTCGCGCGAGATGTCCGTGACTCTCTTTTCGTTTACACCGGAGTCACCTAGTGCAG,8420 fluorescence intensity (a.u.)
13,GGTTTCCGTGGTGGGCCGGTTTGGGCTTTTCTTTTTTACACGGAGTCACCTAGTGCAG,18500 fluorescence intensity (a.u.)
14,TTTTGTCATTGTCAAATTTTGATAAGTTTGTCAAAATTTTCGGAGTCACCTAGTGCAG,9080 fluorescence intensity (a.u.)
15,CCCTCCCTGGCCGTCGTGCCCGCCGCTGCTCGCCTTCGGCCGGAGTCACCTAGTGCAG,10100 fluorescence intensity (a.u.)
16,GGATGGGTTATATCTAGTATTGTGGTTGGGACTGCCTATACGGAGTCACCTAGTGCAG,11100 fluorescence intensity (a.u.)
17,CGTGTCGGTGTCTCATCTCTCTCTCTCTTCCCATCCGCCGCGGAGTCACCTAGTGCAG,8790 fluorescence intensity (a.u.)
18,TCAGCTATCATAGTCTTCTAGAATGCTCTTCTTGTCAGATCGGAGTCACCTAGTGCAG,8220 fluorescence intensity (a.u.)
19,GACTCGGCGGCCTCTGCTCCTCCGCTCGTTCCTCTCCCGACGGAGTCACCTAGTGCAG,11100 fluorescence intensity (a.u.)
20,CTTTTATATAGCTTTGTCTAGTCTTGTGAATTCTCAATTGCGGAGTCACCTAGTGCAG,8530 fluorescence intensity (a.u.)
21,GCCATTCCACATCAGTCCGTGCCGCTCTCTGCCCATTCTCCGGAGTCACCTAGTGCAG,18900 fluorescence intensity (a.u.)
22,GATACCGTTGACTTTTTAGCACATATTTGACCGTTCGTCTCGGAGTCACCTAGTGCAG,39400 fluorescence intensity (a.u.)
23,TTCTTGCCGGAGGAGGGGCAGGGGAGGGAGCCGGGCGGGACGGAGTCACCTAGTGCAG,23500 fluorescence intensity (a.u.)

row,Sequence,binding signal
1,TAGGTAGGGTGGTGGCGGGCGGGCTCCCGCAGCCAGTGGCCGGAGTCACCTAGTGCAG,11100 fluorescence intensity (a.u.)
2,ACCCGAGATCTGATTCACTACCGCCGCCGGATCAAGCCACCGGAGTCACCTAGTGCAG,8320 fluorescence intensity (a.u.)
3,AGAAAGCCCATTTTGCCCTTTGTGCTTCAGAACATCGAGCCGGAGTCACCTAGTGCAG,8020 fluorescence intensity (a.u.)
4,GCTTTTCTTTGTCCATCCATCTATCTTTTTCTCCATCTTTCGGAGTCACCTAGTGCAG,8440 fluorescence intensity (a.u.)
5,GTAGTAGGTAGCAGCAGTCTCAAACATGTCTTCTGAGTAGCGGAGTCACCTAGTGCAG,9420 fluorescence intensity (a.u.)
6,TTTGCTCCACACCACACAACACACATTGTACGGCGTTGCTCGGAGTCACCTAGTGCAG,8210 fluorescence intensity (a.u.)
7,CACCATCCCAAAATATTTGACGCCGTTGACTTTTTTAAAACGGAGTCACCTAGTGCAG,14000 fluorescence intensity (a.u.)
8,GATGACGCCGTTGACTTTTTCTCACATGTTTGACCAATCGCGGAGTCACCTAGTGCAG,36900 fluorescence intensity (a.u.)
9,GGCGTTATATCTGGTTTTGTGGCTGAGGGAGGTAATTTAGCGGAGTCACCTAGTGCAG,11700 fluorescence intensity (a.u.)
10,GTGCAGTTGTCTTCTTCTGTTCTTTGGTCATATAGTAGTTCGGAGTCACCTAGTGCAG,14900 fluorescence intensity (a.u.)
11,GGAGGAGAGAGGGGTGGGGTTTGTGGTGTCGTCGTCCATGCGGAGTCACCTAGTGCAG,11700 fluorescence intensity (a.u.)
12,ACGCCGTTGACTTTTTAAAATATGTTTGACCGTTTATCTTCGGAGTCACCTAGTGCAG,45700 fluorescence intensity (a.u.)
13,CCCAAAGTATTGATCGTTTTTGTTTATCATTTTGCTGGATCGGAGTCACCTAGTGCAG,10300 fluorescence intensity (a.u.)
14,ATATAGGTTACGGATTTGTCATTGGTCGTTGTATTCTTTTCGGAGTCACCTAGTGCAG,10600 fluorescence intensity (a.u.)
15,CCGATTCCCTGCCGCATCTGCCCGTTGCCCTCGCGCCCGGCGGAGTCACCTAGTGCAG,8880 fluorescence intensity (a.u.)
16,GAATTCTTGTGTTCCAAGCATTTCGATTTGCTCCTCTCTTCGGAGTCACCTAGTGCAG,9020 fluorescence intensity (a.u.)
17,CATGCCAATCATAAATAATGACATATTGGTTGACTTTTTGCGGAGTCACCTAGTGCAG,11000 fluorescence intensity (a.u.)
18,AATTGGGTTCGAATTTTTCTCTGGTTCGCTTGTGATTTTGCGGAGTCACCTAGTGCAG,8240 fluorescence intensity (a.u.)
19,ACAAATTCCTGACTTCACGGTTTTCTATTTGGTTGTAATACGGAGTCACCTAGTGCAG,9590 fluorescence intensity (a.u.)
20,TGGTCTGGCAGTTTTTGAGACGGGGAGTTGACTCAGATATCGGAGTCACCTAGTGCAG,9260 fluorescence intensity (a.u.)
21,TCCCCTACCGCTGCCCACCGCCGTCCACCACCGCCTTTCTCGGAGTCACCTAGTGCAG,17000 fluorescence intensity (a.u.)
22,TGCAATTCGTACTTTTTCCTACAATTAAACAGCTACATGTCGGAGTCACCTAGTGCAG,9500 fluorescence intensity (a.u.)
